High-throughput results as filed in PubChem BioAssay.
SENP7 block – SENP7 protease inhibition; recombinant SENP7, Z-RLRGG-aminoluciferin luminescence, 40 min; inhibition, % at 5 µM; 1.5% of 330,000 active;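 active = inhibition above about 50% at the single test dose, limit read from the data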;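 also: plate controls were DMSO with enzyme for no effect and no enzyme buffer wells for full effect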
HSP90 refold inh – HSP90 refolding inhibition in rabbit reticulocyte lysate. luciferase refolding luminescence, 3 h. 0.91% of 290,000 active. inhibition, % at 5.6 µM. AID 1789;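 active = inhibition above the screen-wide mean plus 3 SD, computed separately per campaign, cut at about 16% in these data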;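 also: 0% = DMSO wells and 100% = 60 µM geldanamycin wells; inhibitors lower the luminescence because luciferase stays unfolded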
SENP6 block – SENP6 protease inhibition; Q9GZR1; inhibition, % at 10 µM; 1.8% of 330,000 active; Recombinant SENP6 catalytic domain, aminoluciferin luminescence;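 active = inhibition above about 50% at the single tested dose, limit read from the data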;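 also: plate controls were DMSO wells with enzyme for no effect and DMSO wells lacking enzyme for full effect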
Target sequence (Q9GZR1 628-1112 limits assumed): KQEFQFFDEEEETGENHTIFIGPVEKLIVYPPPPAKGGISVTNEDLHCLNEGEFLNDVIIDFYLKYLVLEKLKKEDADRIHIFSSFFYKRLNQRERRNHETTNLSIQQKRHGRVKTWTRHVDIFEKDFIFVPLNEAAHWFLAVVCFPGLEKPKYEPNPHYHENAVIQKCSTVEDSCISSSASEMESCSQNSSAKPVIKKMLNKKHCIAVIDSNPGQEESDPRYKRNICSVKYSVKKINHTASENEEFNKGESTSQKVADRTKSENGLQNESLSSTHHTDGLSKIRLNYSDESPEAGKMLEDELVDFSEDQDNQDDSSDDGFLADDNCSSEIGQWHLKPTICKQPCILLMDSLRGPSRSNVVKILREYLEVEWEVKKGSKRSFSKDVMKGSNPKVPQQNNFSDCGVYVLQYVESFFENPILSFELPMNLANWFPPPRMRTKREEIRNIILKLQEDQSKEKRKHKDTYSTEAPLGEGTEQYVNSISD
SENP8 block-1 – inhibitors of human SENP8 protease; Q96LD8; purified SENP8, Z-RLRGG-aminoluciferin cleavage, luminescence; inhibition, % at 10 µM; 1.2% of 330,000 active; AID 2540; in the data active = inhibition above about 50%
SENP8 block-2 – inhibitors of human SENP8 protease; Q96LD8; recombinant SENP8, Nedd8 substrate fluorescence; inhibition, % at 20 µM; 0.64% of 360,000 active; in the data active = inhibition mostly above about 40%, no sharp cut-off; inactive = mostly below about 27%
SENP8 conf – confirmation of human SENP8 protease inhibitors. 40% of 6,200 active. shares compounds with SENP7 block. Recombinant SENP8, Z-RLRGG-aminoluciferin luminescence, 60 min. AID 488912. inhibition, % at 12.5 µM;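 active = mean inhibition across replicates above about 50%, limit read from the data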
SENP6 conf – confirmation of human SENP6 protease inhibitors; shares compounds with SENP7 block; recombinant SENP6, Z-RLRGG-aminoluciferin luminescence; inhibition, % at 12.5 µM; 58% of 6,200 active
SENP7 confirm – confirmation of human SENP7 protease inhibitors. shares compounds with SENP7 block. inhibition, % at 12.5 µM. recombinant SENP7, Z-RLRGG-aminoluciferin luminescence, 40 min. 69% of 6,200 active. AID 488917
Casp3 select – inhibits human caspase-3 in SENP selectivity test | 60% of 6,200 active | purified caspase-3, Z-DEVD-aminoluciferin luminescence, 60 min | AID 488918 | shares compounds with SENP7 block | inhibition, % at 12.5 µM;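 active = mean inhibition above about 50%, limit read from the data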;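 also: plate controls were enzyme with DMSO for no effect and wells without caspase-3 for full effect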
Target sequence (P42574 28-227 limits assumed): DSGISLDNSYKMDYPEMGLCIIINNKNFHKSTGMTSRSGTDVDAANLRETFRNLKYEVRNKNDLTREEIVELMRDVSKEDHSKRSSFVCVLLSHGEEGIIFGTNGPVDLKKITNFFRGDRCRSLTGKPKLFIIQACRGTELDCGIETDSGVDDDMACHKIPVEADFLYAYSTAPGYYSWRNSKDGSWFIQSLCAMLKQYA
SENP luc ctr – luminescence interference (SENP counter-screen); shares compounds with SENP7 block; inhibition, % at 12.5 µM; AID 488919; Pre-incubated SENP8/Z-RLRGG-aminoluciferin, luciferase luminescence interference; 39% of 6,200 active;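 active = mean inhibition above about 50% when retested at one dose, limit read from the data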;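 also: plate controls were DMSO wells with completed reaction for no effect and substrate without enzyme for full effect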
The depositor's hits bear a star. Rows were chosen to be rich in hits. Some 2.7% of all compounds tested hit in one or more screens of this group.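 The calls were made as follows, unless noted: active = mean inhibition above about 50% in the one-dose retest (limit read from the data); inactive = the rest.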

What do the screens show for `Cc1ccnc(N2C(=O)c3ccccc3C2O)c1` (configuration not stated)?
SENP7 block: 90.0*; HSP90 refold inh: 8.7; SENP6 block: 85.0*; SENP8 block-1: 81.4*; SENP8 block-2: -1.3; SENP8 conf: 81.7*; SENP6 conf: 82.1*; SENP7 confirm: 98.1*; Casp3 select: 95.8*; SENP luc ctr: 88.0*

Results for COc1ccc2[nH]c(C(=O)NCc3ccccc3)cc2c1 ?
SENP7 block: 1.9; HSP90 refold inh: 3.4; SENP6 block: 2.6; SENP8 block-1: -5.0; SENP8 block-2: -369.7

How did CC(C)[C@H](NS(=O)(=O)c1ccccc1)C(=O)OCC(=O)NC(=O)c1cccn1C do in these assays?
SENP7 block: 11.3; HSP90 refold inh: 3.7; SENP6 block: 60.0*; SENP8 block-1: 27.2; SENP8 block-2: 2.9; SENP8 conf: 47.0; SENP6 conf: 38.4; SENP7 confirm: 68.0*; Casp3 select: 61.0*; SENP luc ctr: 8.7

Results for O=C(Nc1ccc(SC(F)(F)F)cc1)c1ccccn1 ?
SENP7 block: 92.9*; HSP90 refold inh: 5.1; SENP6 block: 92.8*; SENP8 block-1: 89.3*; SENP8 block-2: 6.0; SENP8 conf: 85.6*; SENP6 conf: 93.5*; SENP7 confirm: 86.7*; Casp3 select: 60.8*; SENP luc ctr: 38.2

What do the screens show for `CC(C)(CO)Nc1nc(Cl)nc(NC2CCCCC2)n1`?
SENP7 block: -5.4; HSP90 refold inh: -1.3; SENP6 block: -10.5; SENP8 block-1: -2.1; SENP8 block-2: 10.0

Results for COc1ccc(OC)c(S(=O)(=O)Oc2ccc(N)c3ccccc23)c1 ?
SENP7 block: 28.4; SENP6 block: 94.3*; SENP8 block-1: 72.4*; SENP8 block-2: -14.3; SENP8 conf: 2.1; SENP6 conf: 24.1; SENP7 confirm: 18.6; Casp3 select: 2.9; SENP luc ctr: 3.3

How did COc1cccc(-c2nnc(N)o2)c1 do in these assays?
SENP7 block: -7.1; HSP90 refold inh: -3.6; SENP6 block: -33.8; SENP8 block-1: -4.2; SENP8 block-2: 6.4

Results for O=C(C1CN(C(=O)c2cc3ccccc3o2)c2ccccc2O1)N1CCCCC1 (configuration not stated) ?
SENP8 block-2: 8.2

How did COc1ccccc1-c1nnc(-c2ccc(N3CCOCC3)cc2)o1 do in these assays?
SENP7 block: -4.4; HSP90 refold inh: 3.2; SENP6 block: -28.6; SENP8 block-1: -7.7; SENP8 block-2: -268.9

What do the screens show for `c1ccc(-n2nnc(-c3nccs3)n2)cc1`?
SENP7 block: 76.5*; SENP6 block: 81.8*; SENP8 block-1: 77.3*; SENP8 block-2: -2.2; SENP8 conf: 70.6*; SENP6 conf: 81.7*; SENP7 confirm: 96.8*; Casp3 select: 91.5*; SENP luc ctr: 70.6*

How did Cc1ccc(CNc2nc3ccccc3n2C)cc1 do in these assays?
SENP7 block: 71.9*; HSP90 refold inh: 14.8; SENP6 block: 78.4*; SENP8 block-1: 59.0*; SENP8 block-2: -13.3; SENP8 conf: 60.9*; SENP6 conf: 61.5*; SENP7 confirm: 90.6*; Casp3 select: 87.7*; SENP luc ctr: 75.1*

Results for COc1ccc2c(c1OC)C(=O)OC2Nc1nc(-c2ccc(-c3ccccc3)cc2)cs1 (configuration not stated) ?
SENP7 block: 63.1*; HSP90 refold inh: -1.8; SENP6 block: 82.9*; SENP8 block-1: 69.3*; SENP8 block-2: -307.5; SENP8 conf: 50.9*; SENP6 conf: 49.4; SENP7 confirm: 56.1*; Casp3 select: 37.9; SENP luc ctr: 73.5*

How did CCOC(=O)c1sc(C)c(C(=O)NCC(C)(C)CN(C)C)c1N do in these assays?
SENP7 block: 0.0; HSP90 refold inh: -0.8; SENP6 block: 6.5; SENP8 block-1: 11.0; SENP8 block-2: -298.3

How did O=C(O)c1cccc(COc2cccc3ccccc23)c1 do in these assays?
SENP7 block: 95.9*; SENP6 block: 97.2*; SENP8 block-1: 97.1*; SENP8 block-2: 17.3; SENP8 conf: 98.2*; SENP6 conf: 100.1*; SENP7 confirm: 103.0*; Casp3 select: 84.5*; SENP luc ctr: 98.8*

How did COc1ccccc1NC(=O)CCSc1ccc(C)cc1 do in these assays?
SENP7 block: 33.8; HSP90 refold inh: 0.9; SENP6 block: 50.7*; SENP8 block-1: 20.7; SENP8 block-2: 23.1; SENP8 conf: 23.8; SENP6 conf: 22.2; SENP7 confirm: 63.4*; Casp3 select: 42.7; SENP luc ctr: 35.3

Results for Cc1ccccc1C(=O)Nc1scc(-c2ccc(Br)cc2)c1C(=O)O ?
SENP7 block: 1.4; SENP6 block: 86.3*; SENP8 block-1: 75.0*; SENP8 block-2: -46.9; SENP8 conf: 2.2; SENP6 conf: 53.1*; SENP7 confirm: 11.6; Casp3 select: 52.3*; SENP luc ctr: 4.3

What do the screens show for `Clc1c(-c2ccccc2)nnn1-c1ccccc1`?
SENP7 block: 76.9*; HSP90 refold inh: -3.1; SENP6 block: 90.6*; SENP8 block-1: 76.2*; SENP8 block-2: 15.7; SENP8 conf: 74.5*; SENP6 conf: 81.3*; SENP7 confirm: 95.6*; Casp3 select: 75.4*; SENP luc ctr: 75.9*

What do the screens show for `O=C(CCN1C(=O)c2ccccc2C1=O)NC(=S)Nc1ccccc1Cl`?
SENP7 block: 4.8; HSP90 refold inh: 3.8; SENP6 block: 8.2; SENP8 block-1: 3.6; SENP8 block-2: 3.4

What do the screens show for `Cc1ccc(Cc2cnc(NC(=O)c3cccs3)s2)cc1`?
SENP7 block: 0.1; HSP90 refold inh: 3.5; SENP6 block: 1.1; SENP8 block-1: -19.3; SENP8 block-2: -39.4

What do the screens show for `CC1(OC(=O)c2ccc(Cl)nc2)C(=O)C=C2C=C(C3CC3)OC=C2C1=O` (configuration not stated)?
SENP7 block: -0.1; SENP6 block: -1.3; SENP8 block-1: 3.8

How did CC(C(=O)OCC(=O)c1ccccc1)N1C(=O)c2ccccc2C1=O (configuration not stated) do in these assays?
SENP7 block: 3.0; HSP90 refold inh: 2.1; SENP6 block: -11.4; SENP8 block-1: -2.7; SENP8 block-2: 25.3

What do the screens show for `O=C(NCCc1cccc(Cl)c1)c1cccc([N+](=O)[O-])c1`?
SENP7 block: 6.8; HSP90 refold inh: 3.5; SENP6 block: -1.7; SENP8 block-1: -2.2; SENP8 block-2: 12.4
